Laboratory results: PubChem BioAssay AID1159580 (chemical genetic matrix, 2015)
About 2,000 (36%) of roughly 5,500 compounds were called active. About 18% were inconclusive and are not listed. No stated cut-off is given here; in the data, active means normalized growth mostly below about 0.91 (no sharp cut-off); inconclusive means no clear call, values can overlap the other calls; inactive means mostly above about 0.92. This is one part of the list.

Test: chemical genetic growth profiling, strain panel (AID 1159580);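 further: tested at 20 µM; growth read once vehicle control cultures reached saturation at 30 °C; 1 = growth at the plate median or of vehicle wells; lower values mean less growth of the strain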
Details: growth OD

Measured: normalized growth

c1ccc(N=Nc2ccccc2)cc1
inactive: S. cerevisiae deletion strains, locus YJR066W, strain TOR1, hits give low values 0.95 | S. cerevisiae deletion strains, locus YJR075W, strain HOC1, hits give low values 0.98 | S. cerevisiae deletion strains, locus YKL009W, strain mrt4, hits give low values 1 | S. cerevisiae deletion strains, locus YKL068W, hits give low values 1.02 | S. cerevisiae deletion strains, locus YKL085W, strain MDH1 (second series), hits give low values 1.01 | S. cerevisiae deletion strains, locus YKL085W, strain MDH1, hits give low values 1.01 | S. cerevisiae deletion strains, locus YKL160W, strain elf1, hits give low values 0.996 | S. cerevisiae deletion strains, locus YKL190W, strain CNB1, hits give low values 0.993 | S. cerevisiae deletion strains, locus YKR001C, strain vps1, hits give low values 0.979 | S. cerevisiae deletion strains, locus YKR026C, strain gcn3, hits give low values 0.982 | S. cerevisiae deletion strains, locus YKR091W, strain srl3, hits give low values 0.987 | S. cerevisiae deletion strains, locus YLL001W, strain dnm1, hits give low values 0.977 | S. cerevisiae deletion strains, locus YLL026W, hits give low values 0.986 | S. cerevisiae deletion strains, locus YLL041C, strain sdh2, hits give low values 0.989 | S. cerevisiae deletion strains, locus YLR027C, strain aat2, hits give low values 0.983 | S. cerevisiae deletion strains, locus YLR039C, strain RIC1, hits give low values 0.878 | S. cerevisiae deletion strains, locus YLR058C, strain SHM2, hits give low values 0.992 | S. cerevisiae deletion strains, locus YLR102C, strain apc9, hits give low values 1.03 | S. cerevisiae deletion strains, locus YLR113W, strain HOG1, hits give low values 0.978 | S. cerevisiae deletion strains, locus YLR221C, strain rsa3, hits give low values 0.984 | S. cerevisiae deletion strains, locus YLR258W, strain gsy2, hits give low values 0.974 | S. cerevisiae deletion strains, locus YLR262C, strain YPT6 (second series), hits give low values 0.921 | S. cerevisiae deletion strains, locus YLR262C, strain YPT6, hits give low values 0.887 | S. cerevisiae deletion strains, locus YLR268W, strain sec22, hits give low values 0.988 | S. cerevisiae deletion strains, locus YLR320W, strain mms22, hits give low values 0.993 | S. cerevisiae deletion strains, locus YLR330W, strain CHS5, hits give low values 1.01 | S. cerevisiae deletion strains, locus YLR342W, strain FKS1 (second series), hits give low values 0.966 | S. cerevisiae deletion strains, locus YLR342W, strain FKS1, hits give low values 0.994 | S. cerevisiae deletion strains, locus YLR357W, strain rsc2, hits give low values 0.97 | S. cerevisiae deletion strains, locus YLR370C, strain arc18, hits give low values 0.996 | S. cerevisiae deletion strains, locus YLR371W, strain rom2, hits give low values 1.02 | S. cerevisiae deletion strains, locus YLR384C, strain iki3, hits give low values 0.973 | S. cerevisiae deletion strains, locus YLR418C, strain cdc73, hits give low values 1 | S. cerevisiae deletion strains, locus YML016C, strain PPZ1, hits give low values 1.01 | S. cerevisiae deletion strains, locus YML032C, strain rad52, hits give low values 1.01 | S. cerevisiae deletion strains, locus YML120C, strain ndi1, hits give low values 0.976 | S. cerevisiae deletion strains, locus YML124C, strain tub3, hits give low values 1.03 | S. cerevisiae deletion strains, locus YMR058W, strain fet3, hits give low values 0.99 | S. cerevisiae deletion strains, locus YMR078C, strain ctf18, hits give low values 1.01 | S. cerevisiae deletion strains, locus YMR125W, strain sto1, hits give low values 0.978 | S. cerevisiae deletion strains, locus YMR129W, hits give low values 0.991 | S. cerevisiae deletion strains, locus YMR205C, strain PFK2, hits give low values 0.952 | S. cerevisiae deletion strains, locus YMR223W, strain ubp8, hits give low values 1 | S. cerevisiae deletion strains, locus YMR231W, strain pep5, hits give low values 0.991 | S. cerevisiae deletion strains, locus YMR263W, strain SAP30, hits give low values 0.972 | S. cerevisiae deletion strains, locus YMR307W, strain GAS1, hits give low values 0.945 | S. cerevisiae deletion strains, locus YNL067W, strain RPL9B, hits give low values 0.975 | S. cerevisiae deletion strains, locus YNL071W, strain lat1, hits give low values 1 | S. cerevisiae deletion strains, locus YNL183C, strain NPR1, hits give low values 0.904 | S. cerevisiae deletion strains, locus YNL209W, strain ssb2, hits give low values 0.991 | S. cerevisiae deletion strains, locus YNL233W, strain BNI4, hits give low values 0.971 | S. cerevisiae deletion strains, locus YNL248C, strain rpa49, hits give low values 0.993 | S. cerevisiae deletion strains, locus YNL250W, strain rad50, hits give low values 1.03 | S. cerevisiae deletion strains, locus YNL271C, strain bni1, hits give low values 1.03 | S. cerevisiae deletion strains, locus YNL298W, strain CLA4, hits give low values 1 | S. cerevisiae deletion strains, locus YNL307C, strain MCK1, hits give low values 1 | S. cerevisiae deletion strains, locus YNL322C, strain KRE1 (second series), hits give low values 0.974 | S. cerevisiae deletion strains, locus YNR049C, strain mso1, hits give low values 0.994 | S. cerevisiae deletion strains, locus YNR052C, strain pop2, hits give low values 1.03 | S. cerevisiae deletion strains, locus YOL006C, strain TOP1, hits give low values 0.974 | S. cerevisiae deletion strains, locus YOL012C, strain htz1 0.782 | S. cerevisiae deletion strains, locus YOL147C, strain pex11, hits give low values 1.02 | S. cerevisiae deletion strains, locus YOR001W, strain rrp6, hits give low values 0.991 | S. cerevisiae deletion strains, locus YOR061W, strain CKA2, hits give low values 1 | S. cerevisiae deletion strains, locus YOR069W, strain VPS5, hits give low values 1 | S. cerevisiae deletion strains, locus YOR070C, strain gyp1, hits give low values 0.985 | S. cerevisiae deletion strains, locus YOR080W, strain dia2, hits give low values 0.974 | S. cerevisiae deletion strains, locus YOR083W, strain WHI5, hits give low values 0.989 | S. cerevisiae deletion strains, locus YOR106W, strain vam3, hits give low values 0.987 | S. cerevisiae deletion strains, locus YOR136W, strain idh2, hits give low values 1.02 | S. cerevisiae deletion strains, locus YOR144C, strain elg1, hits give low values 1.02 | S. cerevisiae deletion strains, locus YOR184W, strain ser1, hits give low values 0.912 | S. cerevisiae deletion strains, locus YOR231W, strain MKK1, hits give low values 0.944 | S. cerevisiae deletion strains, locus YOR265W, strain rbl2, hits give low values 0.985 | S. cerevisiae deletion strains, locus YOR270C, strain vph1, hits give low values 1.11 | S. cerevisiae deletion strains, locus YOR290C, strain snf2, hits give low values 0.998 | S. cerevisiae deletion strains, locus YOR316C, strain cot1, hits give low values 1.03 | S. cerevisiae deletion strains, locus YPL051W, strain arl3, hits give low values 0.987 | S. cerevisiae deletion strains, locus YPL055C, strain LGE1, hits give low values 0.995 | S. cerevisiae deletion strains, locus YPL078C, strain atp4, hits give low values 0.979 | S. cerevisiae deletion strains, locus YPL106C, strain sse1, hits give low values 0.98 | S. cerevisiae deletion strains, locus YPL240C, strain hsp82, hits give low values 0.986 | S. cerevisiae deletion strains, locus YPL256C, strain CLN2, hits give low values 0.953 | S. cerevisiae deletion strains, locus YPR119W, strain clb2, hits give low values 1.03 | S. cerevisiae deletion strains, locus YPR141C, strain kar3, hits give low values 1.03 | S. cerevisiae deletion strains, locus YPR163C, strain tif3, hits give low values 1.04 | S. cerevisiae deletion strains, locus YPR167C, strain met16, hits give low values 1.02 | S. cerevisiae deletion strains, strain wtn01, hits give low values 1.04 | S. cerevisiae strains, strain wild type, hits give low values 1
